Shown are actives, neighbours in structure and some others; about 9.6% of the full set was active somewhere.
USP17 block: blocks human USP17 ubiquitin-rhodamine cleavage; A8MUK1; inhibition, % at 50 µM; 6.5% of 47,000 active; purified USP17, Ub-rhodamine cleavage fluorescence, 3 h
USP30 inh: inhibitors of human USP30 deubiquitinase; inhibition, % at 25 µM; 5.3% of 47,000 active; purified USP30, Ub-rhodamine cleavage fluorescence; Q70CQ3
Target sequence (Q70CQ3 whole entry, looked up): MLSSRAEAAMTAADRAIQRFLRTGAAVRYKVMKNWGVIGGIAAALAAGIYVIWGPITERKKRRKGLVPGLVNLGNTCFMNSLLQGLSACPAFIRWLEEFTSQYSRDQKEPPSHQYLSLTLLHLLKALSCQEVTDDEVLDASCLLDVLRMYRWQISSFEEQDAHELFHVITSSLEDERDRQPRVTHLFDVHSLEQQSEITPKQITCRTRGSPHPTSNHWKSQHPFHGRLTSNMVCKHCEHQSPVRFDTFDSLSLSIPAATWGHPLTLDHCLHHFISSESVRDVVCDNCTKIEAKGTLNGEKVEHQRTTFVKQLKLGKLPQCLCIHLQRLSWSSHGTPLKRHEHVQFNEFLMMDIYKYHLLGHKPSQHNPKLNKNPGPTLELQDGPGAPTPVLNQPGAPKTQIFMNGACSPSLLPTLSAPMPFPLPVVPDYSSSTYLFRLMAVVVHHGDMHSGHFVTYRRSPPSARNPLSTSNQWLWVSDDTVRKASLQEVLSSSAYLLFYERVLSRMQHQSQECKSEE
Of the large screens only hits and unclear results are named; the others gave an inactive call. No stated cut-off is given here; in the data, active means inhibition above about 30%; inactive means the rest.

CN1CCN(Cc2cccnc2)C(=O)C12CCN(c1nccs1)CC2	none
CC(=O)c1ccc(N(C(=O)c2cnccn2)C(C(=O)NC2CCCCC2)c2ccc(F)cc2)cc1 (stereo not drawn)	none
COc1ccc(C)cc1NC(=O)Cn1c(C)cc(C)c1-c1nc(C(C)C)no1	USP30 inh 30.6
Oc1ccc(Br)cc1CNc1ccc(F)cc1	USP17 block 52.9
c1ccc(CN2CCC[C@H]2c2nc(-c3ccc(-c4cncnc4)nc3)no2)cc1	none
Cc1nc(-c2ccc(C)c(S(=O)(=O)NC(C)C(=O)Nc3ccc(C)c(F)c3)c2)no1 (stereo not drawn)	USP30 inh 36
O=C(Nc1ccc(F)cc1F)NC1Cc2ccccc2C1	USP30 inh 65.7
CNC(=O)c1cc2nc(N(C)C)n(-c3ccc(F)cc3)c2s1	USP17 block 71
COc1ccc(CCNC(=O)CSc2cn(CCNC(=O)c3ccc(F)cc3)c3ccccc23)cc1OC	USP17 block 49.5, USP30 inh 67.7
O=C(NCCC1=CCCCC1)C1CCN(c2cnccn2)CC1	none
CC(=O)N[C@@]12CN(C(C)=O)CC[C@@H]1[C@@H](c1ccccc1)N(CC(=O)Nc1cccc(C)c1C)C2	none
CC1CCN(c2ccc3nnc(CCC(=O)N4CCOCC4)n3n2)CC1	none
Cc1ccccc1CNC(=O)c1cc(=O)nc2sc(N3CCC(C)CC3)nn12	none
O=C1COc2ccc(C(=O)COC(=O)c3ccccc3O)cc2N1	USP17 block 36.1
COc1ccccc1CNC(=O)c1noc2c1CCc1sccc1-2	USP30 inh 30.1
COc1ccc(-c2cc(C(=O)NC3CCCc4ccccc43)c3ccccc3n2)cc1 (stereo not drawn)	none
COC(=O)CNC(=O)C1c2ccccc2C(=O)N(c2ccccc2)C12CCCCC2 (stereo not drawn)	none
COc1cc(NC(=O)Cc2ccc3c(c2)OCCO3)c(OC)cc1Cl	USP30 inh 44.6
O=S(=O)(Cc1cccc(Cl)c1)Nc1cccnc1	none
COc1ccc(CN2C[C@H]3CCN(Cc4cccnc4)CC[C@H]3S2(=O)=O)cc1	none
CCn1cnc2c(-c3ccccc3)cn(CC(=O)NCc3ccc4c(c3)OCO4)c2c1=O	USP17 block 51
Cc1cc(C)n(-c2nc3ccccc3nc2N2CCN(c3ccc([N+](=O)[O-])cc3)CC2)n1	none
C=C(C)[C@@H]1CC[C@@]2(C)C(=O)CC[C@H](C)[C@]2(O)C1	none
O=C(Nc1ccc(OC(F)(F)F)cc1)NC1Cc2ccccc2C1	none
O=C(Nc1ccc(Cl)cn1)c1ccn(COc2ccccc2)n1	none
O=C(Nc1nc2ccsc2c(=O)s1)C1CCC1	none
COCCOCc1nc2n(n1)C(CC(=O)Nc1ccc3c(c1)OCCO3)C(=O)N2 (stereo not drawn)	none
COc1ccccc1NC(=O)N1C[C@@H]2c3nccn3-c3ccccc3[C@@H]2C1	none
CC(=O)Nc1ccc(-n2cnc(C(=O)N3CCCCCC3)c2)nc1	none
CC(C)CC(=O)N(Cc1ccc(-c2ccc(F)cc2)o1)C1CCS(=O)(=O)C1 (stereo not drawn)	none
N#Cc1ccc(S(=O)(=O)N2CCN(c3ncnc4cc(Cl)ccc34)CC2)cc1	none
COc1ccc(C(=O)N(c2ccc(F)cc2)c2nc3ccccc3s2)cc1OC	USP30 inh 48.4
Cc1nc(NC2CC2)sc1C(=O)NCCCc1ccccc1	none
COc1ccc(NC(=O)CSC2=NC3(CCCCC3)Nc3ccccc32)c(OC)c1	none
CCOC(=O)c1[nH]c(C)c(CN(Cc2ccco2)C(=O)C2CC2)c1C	none
CCCn1c(-c2ccccc2)nc2nc3ccccc3nc21	none
CC(=O)N1CCc2cc(S(=O)(=O)NCCC(=O)Nc3ccc(Br)cc3)ccc21	none
COc1ccc(C(=O)N2CCN(c3oc(/C=C/c4cccc(OC)c4)nc3C#N)CC2)cc1	none
CCOC(=O)CCn1c(=O)c2c(nc3oc(C(C)(C)C)cn32)n(C)c1=O	USP30 inh 32
Cc1ccc(NC(=O)CCc2c(C)nc3nc(C)nn3c2C)c(C)c1	none
COc1ccc(C)cc1N(C)C(=O)c1noc2c1CCc1sccc1-2	USP30 inh 30.4
COCCNC(=O)Cn1nnc(-c2ccc(-c3ccc(OC)cc3)cc2)n1	USP30 inh 34.5
CC1(C)Cc2c(c(-c3ccco3)nc3sc4c(NCCCN5CCOCC5)ncnc4c23)CO1	none
Cc1cc(N)n(-c2nc3ccccc3s2)n1	USP17 block 35.7, USP30 inh 40.9
COc1ccccc1-n1ccnc(NC(=O)Nc2cccc(F)c2)c1=O	USP17 block 46.4
O=C(O)c1ccccc1CN1C(=O)C2CCCN2C(=O)c2ccccc21 (stereo not drawn)	none
COc1ccc(NC2c3ncccc3C(=O)N2Cc2ccco2)cc1 (stereo not drawn)	none
Cc1ccc(NC(=O)CCc2nc3c(C)nn(-c4ccccc4)c3n(C)c2=O)cc1F	none
Cc1nc(N2CCCC2=O)sc1C(=O)N1CCN(c2ccc(F)cc2)CC1	none
N#Cc1cccc(C(=O)NCC2(O)CCc3ccccc32)c1 (stereo not drawn)	none

From PubChem
